Assay results from PubChem BioAssay (NCI).
Compounds without any hit were thinned out: in the full panel of roughly 83,000, 20% have a hit.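 Treatment: one concentration, 48 hours, 96-well format. Scoring: percent growth, with anything below 10 considered active.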 The source made the active and inactive calls.

Columns and labels:
Test in all cases: NCI-60 one-dose screen, 48 h (100 = growth as untreated, 0 = no growth, -100 = all killed)
Settings in all cases: 10 µM unless noted
[1] = tested on: NCI-H23 lung
[2] = tested on: NCI-H226 lung
[3] = tested on: NCI-H322M lung
[4] = tested on: HOP-62 NSCLC
[5] = tested on: NCI-H460 lung
[6] = tested on: HOP-92 NSCLC
[7] = tested on: NCI-H522 lung
[8] = tested on: A549/ATCC NSCLC
[9] = tested on: 786-0 renal
[10] = tested on: COLO 205 colon
[11] = tested on: DU-145 prostate
[12] = tested on: K-562 leukemia
[13] = tested on: MALME-3M melanoma
[14] = tested on: MDA-MB-231 breast
[15] = tested on: RXF 393 renal
[16] = tested on: SF-268 CNS
[17] = tested on: SF-295 CNS
[18] = tested on: SF-539 CNS
[19] = tested on: UACC-257 melanoma

Measured: growth

COc1c(B(O)O)cc(C)cc1-c1nc2ccc3[nH]ncc3c2c2c1CCCC2
inactive: [1] 70.9% | [2] 73.7% | [3] 106% | [4] 43% | [5] 31.4% | [6] 53.8% | [7] 37.3% | [8] 52.7% | [9] 48.3% | [10] 19.6% | [11] 72.6% | [12] 24.1% | [13] 91.6% | [14] 23.4% | [16] 50% | [17] 53.1% | [18] 12.5% | [19] 102%
active: [15] -2.67%

Cc1ccc(-c2nc(N3CCN(CC(=O)Nc4ccc(Cl)c(C(F)(F)F)c4)CC3)c3ccccc3n2)cc1
inactive: [1] 92.5% | [2] 90.3% | [3] 87.3% | [4] 98.6% | [5] 92.7% | [6] 96.5% | [7] 81.6% | [8] 75.8% | [9] 91.1% | [10] 86.3% | [11] 105% | [12] 69% | [13] 106% | [14] 90.7% | [15] 80.5% | [16] 81.6% | [17] 104% | [18] 95.9% | [19] 94.5%

CC1=C([Se]CC(OC(=O)[C@@H](CSSC(C)(C)C)NC(=O)OC(C)(C)C)C(=O)NC(C)(C)C)C(=O)c2ccccc2C1=O (some centres undefined)
active: [1] -63.7% | [2] -56.8% | [3] -73.6% | [4] -51% | [5] -52.1% | [6] -72.2% | [7] 7.01% | [8] 1.99% | [9] -93.8% | [10] -84.7% | [11] -98.7% | [13] -65.8% | [14] -42.2% | [15] -67.3% | [16] -96.6% | [17] -42.2% | [18] -100% | [19] -60%
inactive: [12] 31.9%

Nc1nn(C(=O)Nc2ccc(Cc3ccccc3)cc2)c2ccc(Cl)cc12
inactive: [1] 70.1% | [2] 63.5% | [3] 65.9% | [4] 67.8% | [5] 28.9% | [6] 99.8% | [7] 73.1% | [8] 38.3% | [9] 64% | [10] 34.9% | [11] 85.6% | [13] 55.9% | [14] 59.7% | [15] 93.3% | [16] 81.4% | [17] 27% | [19] 42.1%
active: [12] 3.86% | [18] -19.2%

CCN(CC)c1ccc(C2=NN(C(C)=O)C(c3cc(OC)c(OC)c(OC)c3)C2)cc1 (centres undefined)
inactive: [1] 23.5% | [4] 40.7% | [5] 13.4% | [6] 20.6% | [8] 17.1% | [9] 24% | [13] 21.7% | [16] 18.8% | [19] 55.9%
active: [2] 9.31% | [3] -3.75% | [7] -46.3% | [10] -4.4% | [11] -39.4% | [12] -4.46% | [14] 3.7% | [15] -44% | [17] 7.69% | [18] 2.39%

O=C1c2cccc3cccc(c23)C(=O)N1Nc1nc(NC2CCCCC2)nc(N2CCOCC2)n1
inactive: [1] 95.4% | [2] 98% | [3] 93.4% | [4] 91.3% | [5] 102% | [6] 86.3% | [7] 93.5% | [8] 95% | [9] 104% | [10] 107% | [11] 108% | [12] 88.9% | [13] 90.1% | [14] 82.9% | [15] 109% | [16] 99.7% | [17] 105% | [18] 98.4% | [19] 100%

C=C(C)C1CCC2(C)OC2C1 (centres undefined)
inactive: [1] 111% | [2] 98.8% | [3] 94.9% | [4] 94.6% | [5] 103% | [6] 117% | [7] 105% | [8] 127% | [9] 98.7% | [10] 142% | [11] 122% | [12] 135% | [13] 95.7% | [14] 102% | [15] 204% | [16] 115% | [17] 96.7% | [18] 103% | [19] 132%

CCN(CC)CCNC(=O)c1cn2ncnc(Oc3ccc(NC(=O)Nc4ccc(Cl)c(C(F)(F)F)c4)cc3)c2c1C
active: [1] -83.6% | [2] 6% | [3] 4.06% | [4] -78.5% | [5] -74.4% | [6] -39.1% | [7] -63% | [8] -85.2% | [9] -89.9% | [10] -73.4% | [11] -53.3% | [12] -79.1% | [13] -81.1% | [14] -94.6% | [15] -36.3% | [16] -64.6% | [17] -87.4% | [18] -93.1% | [19] -83.2%

N#Cc1cccc(NC(=O)c2cc(-c3ccc(F)cc3F)ccc2O)c1
active: [1] 1.56% | [2] 3.58% | [3] 1.78% | [5] 6.49% | [6] -24.2% | [7] -3.38% | [13] -25.1% | [14] -2.77% | [15] 3.07% | [19] -10%
inactive: [4] 23% | [8] 27.3% | [9] 31.1% | [10] 107% | [11] 18.4% | [12] 13.3% | [16] 14.5% | [17] 80.5% | [18] 16.3%

O=c1ccc(N=Nc2ccccc2)ccc1Cl
inactive: [1] 16.4% | [2] 87.7% | [3] 103% | [4] 93.9% | [5] 98% | [6] 114% | [8] 103% | [9] 48.8% | [10] 68.4% | [11] 93.2% | [13] 55% | [16] 92.5% | [17] 69.6% | [18] 45.8% | [19] 74.6%
active: [7] -22.6% | [12] 0.344% | [14] -1.83% | [15] 6.49%

C#Cc1cccc(NC(=O)c2ccc(NC(=O)C=C)cc2)c1
inactive: [1] 99.1% [8.25 µM] | [2] 88.1% [8.25 µM] | [3] 84.4% [8.25 µM] | [4] 95.2% [8.25 µM] | [5] 94.5% [8.25 µM] | [6] 90% [8.25 µM] | [7] 45.4% [8.25 µM] | [8] 69.6% [8.25 µM] | [9] 56.5% [8.25 µM] | [10] 115% [8.25 µM] | [11] 58.9% [8.25 µM] | [12] 71% [8.25 µM] | [13] 85.2% [8.25 µM] | [14] 90% [8.25 µM] | [15] 58.7% [8.25 µM] | [16] 79.3% [8.25 µM] | [17] 102% [8.25 µM] | [18] 75.6% [8.25 µM] | [19] 69.9% [8.25 µM]

N#Cc1ccc(NC(=O)c2sc3nc4c(cc3c2N)C(=O)CCC4)cc1
inactive: [1] 106% | [2] 93.7% | [3] 103% | [4] 101% | [5] 85.9% | [6] 95.6% | [7] 103% | [8] 92.5% | [9] 97.8% | [10] 109% | [11] 94.9% | [12] 108% | [13] 89.3% | [14] 109% | [15] 119% | [16] 102% | [17] 82.4% | [18] 99.8% | [19] 106%

C/C(=C\C(=O)c1ccc(Cl)cc1)c1ccc(Cl)cc1
inactive: [1] 83.9% | [2] 90.9% | [3] 84.9% | [4] 88.1% | [5] 100% | [6] 72.8% | [7] 87.8% | [8] 95.2% | [9] 108% | [10] 97.5% | [11] 113% | [12] 106% | [13] 97.5% | [14] 89.8% | [15] 106% | [16] 96.4% | [17] 109% | [18] 104% | [19] 98.4%

COc1ccc(CN2c3ccccc3Sc3ccccc32)c(F)c1
active: [7] -12% | [12] 8.99% | [15] 0.721% | [17] 7.51% | [18] -3.66%
inactive: [1] 50.5% | [2] 56.1% | [3] 44.7% | [4] 26.6% | [5] 11% | [6] 33.2% | [8] 34.1% | [9] 42.2% | [10] 11.7% | [11] 20.5% | [13] 57% | [14] 60.4% | [16] 52.3% | [19] 52.3%

O=c1c2cc(F)ccc2sc2c(NCCCNCCO)nc3ccc(F)cc3c12
inactive: [1] 82.5% | [2] 84.8% | [3] 79.4% | [4] 71.5% | [7] 60.9% | [8] 64.7% | [9] 64.1% | [10] 23.3% | [11] 37.4% | [13] 85.5% | [15] 63% | [16] 51.8% | [17] 98.6% | [18] 63.9% | [19] 94%
active: [5] -32.8% | [6] 4.67% | [12] -33.5% | [14] -7.79%

COc1ccc(NC2=C(Br)C(=O)C(C)=C(C)C2=O)cc1
active: [6] -73.6% | [12] -2.92% | [14] -55.4%
inactive: [1] 79.7% | [2] 75.5% | [3] 89.9% | [4] 84.2% | [5] 99.9% | [7] 87.6% | [8] 99.5% | [9] 103% | [10] 115% | [11] 106% | [13] 94.4% | [15] 102% | [16] 98% | [17] 98.9% | [18] 90.6% | [19] 72.8%
